In PubChem BioAssay AID1159580 (chemical genetic matrix, 2015):
Hit rate of the full screen: of about 5,500 compounds, about 2,000 (36%) were called active. Another 18% or so got no clear call; they are omitted. Cut-off read from the data, not from the text of the source: active = normalized growth mostly below about 0.91 (no sharp cut-off); inconclusive = no clear call, values can overlap the other calls; inactive = mostly above about 0.92. Some of the results follow.

Assay: chemical genetic growth profiling, strain panel (AID 1159580);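 note: tested at 20 µM; growth read once vehicle control cultures reached saturation at 30 °C; 1 = growth at the plate median or of vehicle wells; lower values mean less growth of the strain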
Conditions: growth OD

Measured: normalized growth

OCc1ccccc1O[C@@H]1O[C@H](CO)[C@@H](O)[C@H](O)[C@H]1O
inactive: S. cerevisiae deletion strains, locus YJR066W, strain TOR1, active compounds read low 0.94 | S. cerevisiae deletion strains, locus YKL009W, strain mrt4, active compounds read low 1.01 | S. cerevisiae deletion strains, locus YKL068W, active compounds read low 0.98 | S. cerevisiae deletion strains, locus YKL085W, strain MDH1 (second series), active compounds read low 0.973 | S. cerevisiae deletion strains, locus YKL085W, strain MDH1, active compounds read low 0.973 | S. cerevisiae deletion strains, locus YKL160W, strain elf1, active compounds read low 0.993 | S. cerevisiae deletion strains, locus YKL190W, strain CNB1, active compounds read low 0.988 | S. cerevisiae deletion strains, locus YKR001C, strain vps1, active compounds read low 0.985 | S. cerevisiae deletion strains, locus YKR026C, strain gcn3, active compounds read low 1 | S. cerevisiae deletion strains, locus YKR091W, strain srl3, active compounds read low 0.994 | S. cerevisiae deletion strains, locus YLL001W, strain dnm1, active compounds read low 0.975 | S. cerevisiae deletion strains, locus YLL026W, active compounds read low 0.999 | S. cerevisiae deletion strains, locus YLL041C, strain sdh2, active compounds read low 0.991 | S. cerevisiae deletion strains, locus YLR027C, strain aat2, active compounds read low 1 | S. cerevisiae deletion strains, locus YLR039C, strain RIC1, active compounds read low 0.936 | S. cerevisiae deletion strains, locus YLR058C, strain SHM2, active compounds read low 0.978 | S. cerevisiae deletion strains, locus YLR102C, strain apc9, active compounds read low 0.99 | S. cerevisiae deletion strains, locus YLR113W, strain HOG1, active compounds read low 1.01 | S. cerevisiae deletion strains, locus YLR221C, strain rsa3, active compounds read low 0.991 | S. cerevisiae deletion strains, locus YLR258W, strain gsy2, active compounds read low 0.977 | S. cerevisiae deletion strains, locus YLR262C, strain YPT6 (second series), active compounds read low 0.997 | S. cerevisiae deletion strains, locus YLR262C, strain YPT6, active compounds read low 0.929 | S. cerevisiae deletion strains, locus YLR268W, strain sec22, active compounds read low 0.979 | S. cerevisiae deletion strains, locus YLR320W, strain mms22, active compounds read low 0.999 | S. cerevisiae deletion strains, locus YLR330W, strain CHS5, active compounds read low 0.989 | S. cerevisiae deletion strains, locus YLR342W, strain FKS1 (second series), active compounds read low 1.06 | S. cerevisiae deletion strains, locus YLR342W, strain FKS1, active compounds read low 0.995 | S. cerevisiae deletion strains, locus YLR357W, strain rsc2, active compounds read low 1.02 | S. cerevisiae deletion strains, locus YLR370C, strain arc18, active compounds read low 0.98 | S. cerevisiae deletion strains, locus YLR371W, strain rom2, active compounds read low 0.994 | S. cerevisiae deletion strains, locus YLR384C, strain iki3, active compounds read low 0.989 | S. cerevisiae deletion strains, locus YLR418C, strain cdc73, active compounds read low 1.02 | S. cerevisiae deletion strains, locus YML016C, strain PPZ1, active compounds read low 0.988 | S. cerevisiae deletion strains, locus YML032C, strain rad52, active compounds read low 0.993 | S. cerevisiae deletion strains, locus YML120C, strain ndi1, active compounds read low 1 | S. cerevisiae deletion strains, locus YML124C, strain tub3, active compounds read low 0.992 | S. cerevisiae deletion strains, locus YMR058W, strain fet3, active compounds read low 0.999 | S. cerevisiae deletion strains, locus YMR078C, strain ctf18, active compounds read low 0.987 | S. cerevisiae deletion strains, locus YMR125W, strain sto1, active compounds read low 0.976 | S. cerevisiae deletion strains, locus YMR129W, active compounds read low 1 | S. cerevisiae deletion strains, locus YMR205C, strain PFK2, active compounds read low 1.01 | S. cerevisiae deletion strains, locus YMR223W, strain ubp8, active compounds read low 1.05 | S. cerevisiae deletion strains, locus YMR231W, strain pep5, active compounds read low 0.992 | S. cerevisiae deletion strains, locus YMR263W, strain SAP30, active compounds read low 0.992 | S. cerevisiae deletion strains, locus YMR307W, strain GAS1, active compounds read low 1.06 | S. cerevisiae deletion strains, locus YNL067W, strain RPL9B, active compounds read low 0.968 | S. cerevisiae deletion strains, locus YNL071W, strain lat1, active compounds read low 0.999 | S. cerevisiae deletion strains, locus YNL153C, strain GIM3, active compounds read low 0.951 | S. cerevisiae deletion strains, locus YNL183C, strain NPR1, active compounds read low 0.944 | S. cerevisiae deletion strains, locus YNL209W, strain ssb2, active compounds read low 0.974 | S. cerevisiae deletion strains, locus YNL233W, strain BNI4, active compounds read low 0.974 | S. cerevisiae deletion strains, locus YNL248C, strain rpa49, active compounds read low 0.986 | S. cerevisiae deletion strains, locus YNL250W, strain rad50, active compounds read low 0.99 | S. cerevisiae deletion strains, locus YNL271C, strain bni1, active compounds read low 0.98 | S. cerevisiae deletion strains, locus YNL298W, strain CLA4, active compounds read low 0.994 | S. cerevisiae deletion strains, locus YNL307C, strain MCK1, active compounds read low 0.986 | S. cerevisiae deletion strains, locus YNL322C, strain KRE1 (second series), active compounds read low 0.997 | S. cerevisiae deletion strains, locus YNL322C, strain KRE1, active compounds read low 0.991 | S. cerevisiae deletion strains, locus YNR049C, strain mso1, active compounds read low 0.978 | S. cerevisiae deletion strains, locus YNR052C, strain pop2, active compounds read low 0.998 | S. cerevisiae deletion strains, locus YOL006C, strain TOP1, active compounds read low 0.957 | S. cerevisiae deletion strains, locus YOL012C, strain htz1 1.27 | S. cerevisiae deletion strains, locus YOL147C, strain pex11, active compounds read low 1 | S. cerevisiae deletion strains, locus YOR001W, strain rrp6, active compounds read low 0.998 | S. cerevisiae deletion strains, locus YOR061W, strain CKA2, active compounds read low 0.956 | S. cerevisiae deletion strains, locus YOR069W, strain VPS5, active compounds read low 0.995 | S. cerevisiae deletion strains, locus YOR070C, strain gyp1, active compounds read low 0.995 | S. cerevisiae deletion strains, locus YOR080W, strain dia2, active compounds read low 0.991 | S. cerevisiae deletion strains, locus YOR083W, strain WHI5, active compounds read low 0.999 | S. cerevisiae deletion strains, locus YOR106W, strain vam3, active compounds read low 0.977 | S. cerevisiae deletion strains, locus YOR136W, strain idh2, active compounds read low 0.988 | S. cerevisiae deletion strains, locus YOR144C, strain elg1, active compounds read low 0.99 | S. cerevisiae deletion strains, locus YOR184W, strain ser1, active compounds read low 0.991 | S. cerevisiae deletion strains, locus YOR231W, strain MKK1, active compounds read low 1.01 | S. cerevisiae deletion strains, locus YOR265W, strain rbl2, active compounds read low 1 | S. cerevisiae deletion strains, locus YOR270C, strain vph1, active compounds read low 0.918 | S. cerevisiae deletion strains, locus YOR290C, strain snf2, active compounds read low 0.99 | S. cerevisiae deletion strains, locus YOR316C, strain cot1, active compounds read low 0.975 | S. cerevisiae deletion strains, locus YPL051W, strain arl3, active compounds read low 0.98 | S. cerevisiae deletion strains, locus YPL078C, strain atp4, active compounds read low 0.992 | S. cerevisiae deletion strains, locus YPL106C, strain sse1, active compounds read low 0.991 | S. cerevisiae deletion strains, locus YPL240C, strain hsp82, active compounds read low 0.985 | S. cerevisiae deletion strains, locus YPL241C, strain CIN2, active compounds read low 0.994 | S. cerevisiae deletion strains, locus YPL256C, strain CLN2, active compounds read low 1.03 | S. cerevisiae deletion strains, locus YPR119W, strain clb2, active compounds read low 0.98 | S. cerevisiae deletion strains, locus YPR141C, strain kar3, active compounds read low 0.973 | S. cerevisiae deletion strains, locus YPR163C, strain tif3, active compounds read low 0.992 | S. cerevisiae deletion strains, locus YPR167C, strain met16, active compounds read low 0.997 | S. cerevisiae deletion strains, strain wtn01, active compounds read low 1.01 | S. cerevisiae strains, strain wild type, active compounds read low 0.979
